Our source for the growth values is PubChem BioAssay (NCI).

Compounds without any hit were thinned out: in the full panel of roughly 83,000, 20% have a hit.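 The endpoint reported here, percent growth, reads 100 for growth as untreated, 0 for no net growth and -100 for all cells dead.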 Unmarked numbers belong to inactive results. The source made the active and inactive calls. The calls were made as follows: active = growth percent below 10; inactive = the rest.

Assay in all cases: NCI-60 one-dose screen, 48 h (100 = growth as untreated, 0 = no growth, -100 = all killed)
The subject of one assay is DU-145 prostate. Particulars: 10 µM unless noted.
In a further assay the test system is K-562 leukemia. Particulars: 10 µM unless noted.
The test system of another assay is MALME-3M melanoma. Particulars: 10 µM unless noted.
The next assay relates to MDA-MB-231 breast. Particulars: 10 µM unless noted.
Another assay has as its system RXF 393 renal. The following applies: 10 µM unless noted.
Another assay deals with SF-268 CNS. The following applies: 10 µM unless noted.
A further assay concerns SF-295 CNS. Particulars: 10 µM unless noted.
The next assay deals with SF-539 CNS. Particulars: 10 µM unless noted.
The next assay has as its system M14 melanoma. Particulars: 10 µM unless noted.
Another assay concerns UACC-257 melanoma. Particulars: 10 µM.

Consider `CC(=O)NC(C)(C)C(=O)N[C@@H](C)C(=O)NC(C)(C)C(=O)N[C@@H](C)C(=O)NC(C)(C)C(=O)N[C@@H](C)C(=O)N[C@@H](CCC(N)=O)C(=O)NC(C)(C)C(=O)N[C@H](C(=O)NC(C)(C)C(=O)NCC(=O)N[C@@H](CC(C)C)C(=O)NC(C)(C)C(=O)N1CCC[C@H]1C(=O)N[C@H](C(=O)NC(C)(C)C(=O)NC(C)(C)C(=O)N[C@@H](CCC(N)=O)C(=O)N[C@@H](CCC(N)=O)C(=O)N[C@H](CO)CC1CCCCC1)C(C)C)C(C)C`, for which the growth with DU-145 prostate was 55.5% [5 µM]; in the assay on K-562 leukemia it was 24.3% [5 µM]; in the assay with MALME-3M melanoma it was -41.4% [5 µM] (active); with MDA-MB-231 breast it was 55.3% [5 µM]; in the assay on RXF 393 renal it was 55.8% [5 µM]; with SF-268 CNS, 46.9% [5 µM]. The growth is 23.9% [5 µM] in the assay on SF-295 CNS, 29.3% [5 µM] with SF-539 CNS and 4.76% [5 µM] (active) in the assay with M14 melanoma.

On to `O=S(=O)(Nc1ccc(-n2cnc3cc(-c4ccc(O)cc4)ccc32)cc1)C1CC1`, for which the growth in the assay on DU-145 prostate is 95.3%; with K-562 leukemia, 59.8%; in the assay with MALME-3M melanoma, 98.5%; in the assay on MDA-MB-231 breast, 84.3%; in the assay on SF-268 CNS it was 83.3%; in the assay on SF-295 CNS, 90.1%. For the same compound, the growth was 71.8% with SF-539 CNS, 98.2% with UACC-257 melanoma and 96.6% in the assay with M14 melanoma.

For the compound `COc1ccc(-c2cc(-c3cccc4ccccc34)n3c(n2)nc2ccccc23)cc1OC`, the growth with DU-145 prostate is 15.7%; in the assay with K-562 leukemia, 32.8%; in the assay with MALME-3M melanoma, 16.9%; with MDA-MB-231 breast, 66.7%; with SF-268 CNS, 35.3%; in the assay on SF-295 CNS, 2.25% (active). Moreover, the growth with SF-539 CNS is 31.1%; in the assay with UACC-257 melanoma, 60.8%; in the assay with M14 melanoma, 36%.

Regarding `CC[C@H](C)[C@H]1NC(=O)[C@@H]([C@H](O)C(C)C)NC(=O)[C@@H](C)N(C)C(=O)[C@H](C)N(C)C(=O)[C@H](CC(C)C)NC(=O)[C@H](CC(C)C)N(C)C(=O)[C@H](C)N(C)C1=O`, the growth was 1.83% (active) in the assay with DU-145 prostate; 7.23% (active) in the assay with K-562 leukemia; 3.72% (active) with MALME-3M melanoma; 8.22% (active) in the assay with MDA-MB-231 breast; -17.8% (active) in the assay on RXF 393 renal; 4.57% (active) in the assay with SF-268 CNS. For the same compound, the growth in the assay with SF-295 CNS is -4.82% (active); with SF-539 CNS it was -12.6% (active); in the assay on M14 melanoma, -18.2% (active).

Turning to `CC[C@@](C)(NC(=O)C(C)(C)NC(=O)[C@@H](NC(=O)[C@@H]1CCCN1C(=O)C(C)(C)NC(=O)[C@H](CC(C)C)NC(=O)CNC(=O)C(C)(C)NC(=O)[C@@H](NC(=O)C(C)(C)NC(=O)[C@H](CCC(N)=O)NC(=O)[C@H](C)NC(=O)C(C)(C)NC(=O)[C@H](C)NC(=O)C(C)(C)NC(=O)[C@@H]1CCCN1C(=O)C(C)(C)NC(C)=O)C(C)C)C(C)C)C(=O)N[C@@H](CCC(N)=O)C(=O)N[C@@H](CCC(N)=O)C(=O)N[C@H](CO)Cc1ccccc1`, the growth in the assay on DU-145 prostate is 30.9% [4.25 µM]; in the assay with K-562 leukemia, 29.1% [4.25 µM]; in the assay on MALME-3M melanoma it was -21.3% [4.25 µM] (active); with MDA-MB-231 breast, 32.4% [4.25 µM]; in the assay with RXF 393 renal it was 29.1% [4.25 µM]; in the assay on SF-268 CNS, 31.6% [4.25 µM]. For the same compound, the growth in the assay with SF-295 CNS is 86.6% [4.25 µM]; with SF-539 CNS, 28.7% [4.25 µM]; with M14 melanoma it was 65.9% [4.25 µM].

As to `Nc1nc(N)c2c(n1)NC(c1ccccc1)CC(c1ccc(Nc3nc(NCCO)nc(Nc4ccc(Cl)cc4)n3)cc1)=N2` (stereo not given), the growth is 41.6% in the assay on DU-145 prostate; -40.7% (active) in the assay on K-562 leukemia; -89.6% (active) in the assay on MALME-3M melanoma; 73.3% in the assay with MDA-MB-231 breast; 76.5% in the assay with SF-268 CNS; 46.9% in the assay with SF-295 CNS. Besides, the values for the growth in the assay on SF-539 CNS, in the assay with UACC-257 melanoma and with M14 melanoma were 71.1%, 113% and 81%, respectively.

`COC(=O)[C@@]1(C)CC[C@]2(C)CC[C@]3(C)C(=CC(=O)[C@@H]4[C@@]5(C)Cc6c(n(CC#CCN7CCN(C)CC7)c7ccccc67)C(C)(C)[C@@H]5CC[C@]43C)[C@@H]2C1`: the growth was 54.5% in the assay on DU-145 prostate; -5.29% (active) with K-562 leukemia; 115% in the assay on MALME-3M melanoma; 67.2% with MDA-MB-231 breast; 86.6% in the assay with SF-268 CNS; 85.9% in the assay on SF-295 CNS. Besides, the growth in the assay with SF-539 CNS is 91.5%; with UACC-257 melanoma, 106%; in the assay on M14 melanoma it was 90.6%.

For `COc1ccc(C2CC(c3ccc(Nc4nc(NCCO)nc(Nc5ccc(Cl)cc5)n4)cc3)=Nc3c(N)nc(N)nc3N2)cc1` (stereo not given), the growth in the assay with DU-145 prostate was 73.1%; in the assay on K-562 leukemia, -10.1% (active); in the assay with MALME-3M melanoma, 113%; in the assay with MDA-MB-231 breast it was 77.3%; with SF-268 CNS it was 81.6%; in the assay on SF-295 CNS, 82%. Further, the growth in the assay with SF-539 CNS is 84.4%; with UACC-257 melanoma, 113%; with M14 melanoma, 94.7%.

Take `CC1(C)CC[C@]2(C(=O)N3CCCN(CC#N)CC3)CC[C@]3(C)C(=CC[C@@H]4[C@@]5(C)CC[C@H](O)C(C)(C)[C@@H]5CC[C@]43C)[C@H]2C1`: the growth was 78.5% in the assay on DU-145 prostate; 3.77% (active) with K-562 leukemia; 77.8% in the assay with MALME-3M melanoma; 55.6% in the assay with MDA-MB-231 breast; 69.2% with SF-268 CNS; 91.7% with SF-295 CNS. Also, the values for the growth in the assay on SF-539 CNS, with UACC-257 melanoma and in the assay with M14 melanoma were 68.5%, 50.6% and 65.7%, respectively.

Regarding `C/C=C/[C@@H]1C=C[C@@H]2C[C@H](C)CC[C@H]2[C@]1(C)/C(O)=C1/C(=O)[C@H](CO)N(C)C1=O`, the growth in the assay with DU-145 prostate was 56.5%; in the assay on K-562 leukemia, 46.5%; in the assay on MALME-3M melanoma it was 79.5%; in the assay with MDA-MB-231 breast, 80.1%; in the assay on RXF 393 renal, 64.9%; in the assay on SF-268 CNS, 54.8%. The growth is 43.3% with SF-295 CNS, 58.5% in the assay with SF-539 CNS and 62.2% in the assay on M14 melanoma.

As to `COc1cc(C2=NN(C(C)=O)C(c3ccc(N4CCOCC4)cc3)C2)cc(OC)c1OC` (stereo not given), the growth was 107% in the assay with DU-145 prostate; 114% in the assay on K-562 leukemia; 94.4% in the assay with MALME-3M melanoma; 92% in the assay on MDA-MB-231 breast; 108% with RXF 393 renal; 99% with SF-268 CNS. The growth in the assay with SF-295 CNS was 101%; in the assay with SF-539 CNS it was 102%; in the assay with UACC-257 melanoma it was 103%; with M14 melanoma it was 84.1%.
